# The supplement of paper PMC10681739
# The full ranking holds about 4,100 sequences; the median of “arbitrary fluorescence units” is about 780, and the highest 2% start at about 22,000. The entries come from a sample that favours the highest values as a whole.
# Biological target: T1, ETS1 (UniProt P14921)
# T1 sequence: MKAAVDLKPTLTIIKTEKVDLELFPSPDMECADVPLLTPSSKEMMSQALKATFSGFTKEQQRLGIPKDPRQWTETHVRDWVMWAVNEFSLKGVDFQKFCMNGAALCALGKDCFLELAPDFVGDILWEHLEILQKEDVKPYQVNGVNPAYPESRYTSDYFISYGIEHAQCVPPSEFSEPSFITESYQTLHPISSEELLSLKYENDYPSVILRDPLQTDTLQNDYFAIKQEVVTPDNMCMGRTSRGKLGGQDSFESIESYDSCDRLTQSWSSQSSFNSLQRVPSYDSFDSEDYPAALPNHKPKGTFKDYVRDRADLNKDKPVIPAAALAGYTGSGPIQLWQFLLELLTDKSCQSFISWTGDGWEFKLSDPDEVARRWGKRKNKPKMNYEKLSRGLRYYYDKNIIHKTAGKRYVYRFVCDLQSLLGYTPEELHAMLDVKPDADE
# Assay: ETS1 binding intensity (PBM fluorescence), ETS1 alone (arbitrary fluorescence units); higher = stronger binding
# Conditions: ETS1 concentration 1 nM; RUNX1 concentration 0 nM
# Procedure: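 gcPBM on 36-bp genomic-derived probes (partner site mutated) containing one ETS1 site and no RUNX1 site. Recombinant human ETS1 (1 nM) was incubated alone or with RUNX1 (25 nM) and detected by anti-ETS1 antibody fluorescence. Values are medians over 4 replicate spots (not normalised). The probes sit in constant array flanks that are not printed.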
row,Sequence,ETS1 binding intensity
1,TCCCAGTTTATGGGAAGGGTTGAGGGAAGTGAGGGG,531
2,CTCCAAGCCCAGAGAGCACCCCTTCCTGCCCGGACA,737
3,CCAACGAGCACTTCCGCTTCCCGAAGCTCCAGCGGC,27700
4,GCGGGGCGTGTCCACGCACTTCCGGTTTTCTCGAAA,28700
5,TCCCTCCTTCCGCTCTGGTTTTGGGGTTGCTTGCTG,6220
6,CTTACTATATTAACGCCGGTACACATCCGCCCGACA,1800
7,TAGGTCACCTCCGCGACACAGCAACGGAAGTAGGGT,1110
8,CTCTTGGCGGACGTTCCACATTGCCACTGACTTTGT,616
9,GGTCGCTCTGGTGACGGGGGAGGAAATTCTGTCCGT,512
10,CTCCGCGCAGCCCCAGAGACCCTTGGGAAGTGTGGT,320
11,GGGACTGCAGTCCCGGGGAGCGCACCGGAAGTTCTC,4610
12,GCCACTTCCGGTCACTCCCCTCAGCGGCCTCGCGCT,39600
13,TATCATTTTTACGACAGAGGTACAGGAAATTGTTTC,733
14,CTGGGGTCGGGGCGAGGGAGCTGCCGGGGAAGTGAG,513
15,CTGTCGTGACCCGGCAGGAGTAGCGTCGGAAGCAAT,403
16,CGTCCCCGAAAAGCCGCGGCAGAAACTTCCGGCGGT,3130
17,AAATCAAAACCCCAATCAGATACCACTTCCTGCCCA,2350
18,CAACAACCGGAAGTGGGGCGGGCCGTAGTACCCGCC,35100
19,TACCTACAGGAAATGAGACACACCTCAGGCCGATCC,5550

row,Sequence,ETS1 binding intensity
1,CTTATCAACTACCAAGAGACATTTCCCCTTTGTACT,558
2,TACCGGCGTTAATATAGTAAGGGCGGAAGTTCTCCT,1190
3,CGTGTGAGGGGGCGCAAGGCAGCGGCAGCTTCCGCC,830
4,ATGGAAAGGAAGTCGGTGGGAATCCGCCTCAGCGGT,1590
5,TCACAATCGCTCACAAAGACAGGAAGTAACTGTCAG,3450
6,TCGCTTCCGGTGTCGGTTACAGACTGGGGTTGCCAT,30000
7,GTCGGAAGTGGCCGTGAGCCCAAGCCGAGGTCCCGG,1130
8,AGCTTTTCTGAGAGCGCGGGCAGGATGTGACCTCCC,675
9,TCCTGGCTGCCCCCAAGGCCAGGAAGAGCGAAAACA,434
10,AACAGTACTTCCGGGGCAAGTGAGCGCCTACAAGGC,30400
11,CCATTCCTACGGCCTTCATTGCTGCATCCGGTGGAG,2480
12,TCCGTGAGGTGCAGCAGGTCGGTAGGCGGGAAATGG,378
13,GCGGAGCTTGTAGGCCAGGAGGACTTCCGGGTGGGT,2220
14,ACTTTGTCAGTGTAGTTTTCACATCCTGTCCTAGCT,2870
15,GGCACTTCCGGTCCTGACCTGAAGCGCTCACCGTCA,55000
16,TTCTATCCTGCCTTGCATGTCTTTAATCACACTGAG,1540
17,TGCGCCGGAAGTGCATGAGCTGCCGATGAGGTGCTT,8970
18,ACAACTTCCTGTGGGATTTTTGGTGTCTACGGCTCA,37400
